Assay outcomes from PubChem BioAssay.
Sampled rows, rich in hits. Any-hit rate of the full collection: about 6.5%.
HT1080NT lethal = kills 2HG-producing HT-1080-NT fibrosarcoma cells. Potency, µM (doses to about 46.1 µM), without a hit: top-dose activity, negative = less viability, usual class: cytotoxic. 360,000 compounds, 1.6% hits. HT-1080-NT fibrosarcoma viability, CellTiter-Glo ATP luminescence, 48 h. AID 686970;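 further: NT is the 2HG producing partner of a matched IDH1 knockdown line; potency means the concentration at half of the fitted maximal effect; 0% = DMSO-treated cells and -100% = media-only wells without cells; nearly all actives have a fitted effect of over 55% in size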
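Toxicity toward the 2HG-producing NT line was scored as %Activity, normalised to DMSO and no-cell wells, from CellTiter-Glo luminescence after 48 hours' treatment.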
TGFb inhibitor = blocks TGF-b signaling; AID 588855; Potency, µM (highest dose often 46.1 µM), for inactives: at the highest dose activity, negative = inhibition, actives largely listed as inhibitors; HepG2 CAGA-GFP TGF-b/SMAD3 reporter, GFP fluorescence, 18 h; TGF-beta stimulated, 500 pg/mL final; 410,000 compounds, 1.2% hits; further: potency means the concentration at half of the fitted maximal effect; on the % scale 0 is the no-effect control and ±100 the full control effect; nearly all actives have a fitted effect of over 65% in size
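HEPG2 CAGA-GFP, 1000 cells/well; 2 h settle, 37 C; cpd via pin tool; TGF-b 500 pg/mL final; 18 h, 37 C; GFP imaging ex488/em500-530; %Activity normalised to -TGF-b and +DMSO controls; CRC fit, curve class.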
Giardia kill = Giardia lamblia killing. Giardia lamblia trophozoite viability. activity change, % at 7.66 µM, hits read low. 340,000 compounds, 0.15% hits; in the data active means activity change below about -80%; inconclusive means between about -30% and that limit;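 further: parasites exposed to compound for two days anaerobically before the ATP read; on the % scale 0 is the no-effect control and ±100 the full control effect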
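Killing of trophozoites was scored by loss of ATP luminescence after a 48 hrs anaerobic exposure to compounds at 37 deg C, using 100 cells per well.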
HepG2 tox = kills HepG2 cells in TGF-b inhibitor counter-screen | HepG2 CAGA-GFP viability, ATP luminescence, 18 h | Potency, µM (doses to about 46.1 µM), for inactives: top-dose activity change, negative = cytotoxicity, most hits filed as cytotoxic | 410,000 compounds, 0.76% hits | AID 588856; further: potency means the concentration at half of the fitted maximal effect
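CellTiter-Glo luminescence gave cytotoxicity after 18 hours at 37 degrees C. The cells were HepG2 CAGA-GFP in 1% FBS DMEM, stimulated with 500 pg/mL TGF-beta after compound addition. %Activity was normalised to no-cell wells (complete cell-killing) and DMSO (no toxicity), and curves were fitted and classified.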
IL-1B inflam inh = inflammasome signaling inhibition, IL-1 beta readout; 360,000 compounds, 4.7% hits; THP-1 LPS/ATP IL-1B secretion, AlphaLISA, 16 h; stronger effect = lower value; activity change, % at 57.5 µM; in the data active means activity change below about -50%; inconclusive means mostly about -30% to -49%; further: on the % scale 0 is the no-effect control and ±100 the full control effect
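THP-1 cells pretreated 1 hr with compounds (up to 57.5 uM final), then stimulated with LPS (250 ng/mL final) plus ATP (1.25 mM final); secreted IL-1B measured by AlphaLISA after 16 hr, decreased signal indicating inhibition.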
HT1080 IDH1KD tx = kills HT-1080 cells with IDH1 knockdown | 360,000 compounds, 2% hits | AID 686971 | Potency, µM (highest dose often 46.1 µM), for inactives: at the highest dose activity, negative = toxicity, usual class: cytotoxic | HT-1080 IDH1 knockdown viability, ATP luminescence, 48 h;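 further: potency means the concentration at half of the fitted maximal effect; 0% = DMSO wells and -100% = cell-free medium wells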
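Luminescent ATP read-out (CellTiter-Glo, 10 min at room temperature) after 48 h compound exposure at 37 °C gave viability of IDH1-knockdown HT-1080 cells. Activity was normalised to DMSO and cell-free wells, then fitted as concentration-response curves.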
* marks the source's active call; other numbers are inactive results; ? = inconclusive; / = not tested or not shown; [ ] = dose if it differs, or a comment. Unless noted, the call rests on the fitted dose curve; in most records, active means well fitted curve in the direction sought with a large enough effect; inconclusive means small, poorly fitted or top-dose-only effect, or another doubt; inactive means no such curve, though single readings can be large; an effect the other way counts as inactive or inconclusive.

SMILES	HT1080NT lethal	TGFb inhibitor	Giardia kill	HepG2 tox	IL-1B inflam inh	HT1080 IDH1KD tx
CCCn1nc([N+](=O)[O-])c(C(C#N)c2nc3ccccc3s2)c(Cl)c1=O (configuration not stated)	2.82µM*	?	?	11.2µM*	-101.6*	1.12µM*
C/C(=N\Nc1ccccc1)c1cccc(N)c1	-5.0%	-11.2%	-4.3	19.5%	1.5	-23.3%
N#Cc1nc(N)nc(N2CCCCC2)n1	/	?	-21.1	0.4%	/	/
CCCC(/C=C/c1ccc(OC(C)=O)cc1)=C1/c2ccccc2C(=O)N1c1ccccc1	-8.0%	?	-5.9	-14.9%	-62.7*	-2.2%
O=C(c1ccccn1)N1N=C2/C(=C/c3ccc(F)cc3)CCCC2C1c1ccc(F)cc1 (configuration not stated)	-19.9%	-0.5%	2.7	3.0%	-54.7*	-26.0%
Cc1ccc(OCC(=O)N2CCOCC2)c([N+](=O)[O-])n1	29.5%	-2.3%	-2.3	-3.5%	14.7	22.0%
COc1cc(OC)cc(N(C(=O)c2ccco2)C(C(=O)NC2CCCC2)c2ccc(N3CCOCC3)cc2)c1 (configuration not stated)	11.6%	20.3%	-14.5	-3.2%	-26.7	14.5%
Cc1cc(OCC(=O)Nc2ccc(Br)cc2)cc2c1C(=O)CC(C)(C)O2	-16.2%	?	-3.4	-7.0%	-81.3*	-3.1%
COc1cc(OC)c(OC)cc1/C=N/N(C)c1ccccc1	-18.8%	0.9%	-19.9	-27.7%	-62.5*	-19.9%
CC(OC(=O)/C=C/c1ccc2ccccc2n1)C(=O)NCc1ccccc1 (configuration not stated)	2.7%	-37.5%	5.1	-29.6%	-75.4*	11.1%
COc1ccc(N=C2NC(=O)/C(=C/c3ccco3)S2)cc1	-2.2%	-0.8%	21.3	-0.8%	-55.0*	2.7%
C/C(CC(=O)Nc1ccc2c(c1)OCCO2)=N\NC(=O)c1ccccc1F	4.1%	5.4%	-7.7	9.0%	5.1	5.2%
C=C1C(=O)O[C@@H]2[C@H]1[C@@H](OC(=O)/C(C)=C/C)C/C(C)=C\C(=O)/C=C(\C)[C@@H]2O	?	7.08µM*	-27.6	11.2µM*	-102.2*	?
CN(Cc1ccc(C(C)(C)C)cc1)C(=O)C1CCN(C(=O)Nc2ccccc2)CC1	-18.9%	0.0%	9.0	-3.3%	-60.5*	-24.1%
O=C(Nc1ccncc1)Nc1cccc(C(F)(F)F)c1	7.3%	-14.1%	-2.0	-23.1%	-2.3	-8.8%
CC(C)Cc1nc(NCCN2CCOCC2)c(C#N)c2c1COC(C)(C)C2	-4.6%	24.6%	-24.6	-11.6%	?	-0.5%
CCN(CC)S(=O)(=O)c1ccc(Cl)c(NC(=O)CSc2cccc[n+]2[O-])c1	3.5%	-11.0%	-6.6	-0.3%	-8.7	3.0%
COc1ccc(C2=NOC(C(=O)NCc3cccs3)C2)cc1OC (configuration not stated)	?	0.0%	-3.1	1.1%	46.7	6.51µM*
O=C(NCC(c1ccco1)N1CCc2ccccc2C1)c1cccc(Br)c1 (configuration not stated)	0.1%	-12.5%	-3.0	0.0%	-10.6	3.3%
COc1ccc(OC)c(NC(=O)c2nc(S(=O)(=O)Cc3ccccc3F)ncc2Cl)c1	/	?	/	3.16µM*	/	/
O=C(Nc1ccc(F)cc1F)C1CCCN(c2ncnc3c2nc2n3CCCCC2)C1 (configuration not stated)	-22.6%	-12.9%	-0.7	-16.7%	-55.5*	-10.8%
Cc1ccc2c(=O)cc(C(=O)Nc3sc4c(c3C(=O)NCc3cccnc3)CCCC4)oc2c1C	/	-4.1%	/	7.6%	/	/
O=C1/C(=C/c2cccs2)SC(=S)N1N1CCOCC1	19.1%	12.8%	-13.9	13.3%	-15.6	11.9%
Cc1ccsc1/C=N/Nc1ncnc2nc[nH]c12	-19.7%	-12.4%	5.3	0.4%	80.9	-7.3%
Cc1cc(O)c(C(C)C)cc1NC(=O)Nc1ccc([N+](=O)[O-])cc1	-23.1%	1.1%	-2.4	9.4%	?	?
SMILES	HT1080NT lethal	TGFb inhibitor	Giardia kill	HepG2 tox	IL-1B inflam inh	HT1080 IDH1KD tx
CCCn1c(SCC(=O)NCc2ccccc2)nnc1-c1ccncc1	-3.8%	-1.3%	3.9	-4.5%	1.9	-1.2%
O=C(NCC1CCOCC1)c1ccc(-c2ccc(F)c(F)c2)c2ccoc12	-16.4%	-11.5%	/	-19.7%	-92.3*	?
COc1cccc(-c2nc(CS(=O)(=O)CC(=O)Nc3c(C)cc(C)cc3C)c(C)o2)c1	/	10µM*	/	-79.0%	/	/
O=C(Cn1sc2ccccc2c1=O)NC12CC3CC(CC(C3)C1)C2	-9.3%	?	-3.6	5.62µM*	-99.2*	?
COc1ccc(C(C)NCCC(c2ccc(OC(C)C)cc2)c2ccccc2OC)cc1 (configuration not stated)	14.6µM*	11.2µM*	-10.5	12.6µM*	-98.5*	?
CCOC(=O)c1[nH]c2ccc(Br)cc2c1NC(=O)CCN1CCN(C(=O)OCC)CC1	-4.0%	-18.5%	-10.4	-12.6%	-2.6	-14.6%
CC(C)CCN(C(=O)CNC(=O)c1cccs1)C(C(=O)NC1CCCCC1)c1cccnc1 (configuration not stated)	-6.9%	-10.7%	3.5	-12.8%	-10.0	6.1%
COCCOC(=O)c1[nH]c2c(c1C)C(=O)CC(c1cc(OC)ccc1OC)C2 (configuration not stated)	11.6µM*	-25.1%	-12.2	-22.8%	36.3	11.6µM*
NC(=O)CSc1ccc(S(=O)(=O)N2CCOCC2)cn1	7.0%	-14.4%	-3.9	1.2%	3.9	10.5%
CCOc1ccccc1CNC(=O)c1ccc(NC(=O)C2=CSCCO2)cc1	0.0%	-28.9%	-10.0	-48.0%	-6.3	0.8%
Cc1ccc(Cn2c(=N)c(C(=O)NCC3CCCO3)cc3c(=O)n4cccc(C)c4nc32)cc1 (configuration not stated)	-0.4%	-4.7%	-8.3	-17.3%	-55.2*	1.4%
Cc1c(CN2CCN(CC(C)(C)C)C(CCO)C2)[nH]c2ccccc12 (configuration not stated)	0.3%	2.9%	0.2	-22.4%	22.1	0.0%
COc1ccc(Oc2c(Cl)cnn(-c3ccc(C)cc3)c2=O)cc1	?	?	12.7	-38.8%	-114.4*	-3.6%[9.24 µM]
CCCCn1c(N)c(N(CC(C)C)C(=O)CSCc2ccc(Cl)c(Cl)c2)c(=O)[nH]c1=O	-13.3%	-29.2%	36.3	-11.7%	-56.3*	-11.5%
CC(C)Oc1cccc(-c2cc(C(=O)NN3CCOCC3)c3ccccc3n2)c1	-3.8%	6.0%	5.1	-17.6%	-3.2	1.1%
O=C(c1ccc(Cl)c(Cl)c1)N1CCC(=O)N(C(COCc2cccc(C(F)(F)F)c2)Cc2ccccc2)CC1 (configuration not stated)	?	?	-5.5	-27.2%	-86.2*	?
